Compound activity from PubChem.
proKLK7 act = activates the human kallikrein-7 zymogen. P49862. purified proKLK7, EDANS-DABCYL substrate fluorescence; 100% is mature enzyme control, 0% vehicle. AID 652039. 0.9% of 370,000 active. activation, % at 7 µM;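 active = activation above the mean of all tested compounds plus 3 SD, computed per campaign excluding outliers beyond control limits, cut at about 13% in these data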
Target sequence (P49862 whole entry, looked up): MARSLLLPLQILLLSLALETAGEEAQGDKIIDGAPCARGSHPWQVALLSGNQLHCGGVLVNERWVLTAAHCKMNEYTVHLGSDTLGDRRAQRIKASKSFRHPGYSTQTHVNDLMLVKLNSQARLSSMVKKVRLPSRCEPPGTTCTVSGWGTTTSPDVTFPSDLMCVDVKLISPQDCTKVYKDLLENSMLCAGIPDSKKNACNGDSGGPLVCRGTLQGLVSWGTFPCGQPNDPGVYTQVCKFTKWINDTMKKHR
MPTP block = inhibitors of mitochondrial permeability transition pore; 1.4% of 360,000 active; isolated mouse mitochondria, Ca2+ swelling absorbance, 30 min; inhibition, % at 10 µM;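 active = inhibition of 50% or more, scaled per plate between neutral and stimulator controls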
Pemphigus Ab inh = inhibitors of pemphigus antibody binding to human desmoglein-3. P32926. DSG3-coupled beads, scFv-anti-DSG3-GFP binding, flow cytometry; hits give low values. binding (percent of control), % at 10 µM. 0.48% of 310,000 active. AID 588358;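 active = binding more than 3 SD below its plate's average and above zero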;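 note: hits lower antibody fragment binding to DSG3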
ADAM17 inh = inhibits human ADAM17; 0.83% of 370,000 active; inhibition, % at 6.95 µM; P78536; AID 720648; recombinant ADAM17, EDANS/DABCYL FRET peptide cleavage;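 active = inhibition above the mean of compounds lying between control limits plus 3 SD, set per campaign, cut at about 8.5% in these data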
rCAG binder = binds r(CAG) RNA repeats; r(CAG) RNA repeat, TO-PRO-1 dye displacement fluorescence; inhibition, % at 3 µM; 1.3% of 370,000 active; AID 651821;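 active = inhibition above the plate cutoff, the mean of all test compounds on that plate plus 3 SD, cut at about 35% in these data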;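 note: higher means more dye released from RNA so lower well fluorescence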
ADAM10 inh = inhibitors of human ADAM10 | O14672 | recombinant ADAM10, EDANS/DABCYL FRET peptide cleavage, 3 h | inhibition, % at 7 µM | 0.62% of 370,000 active;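 active = inhibition above a per-campaign cutoff equal to the mean of compounds falling between control-based bounds plus 3 SD, cut at about 20% in these data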
Rh123 counter = Rhodamine 123 counter-screen of mitochondrial pore hits; 78% of 5,000 active; inhibition, % at 10 µM; shares compounds with MPTP block; isolated mitochondria, membrane potential, Rhodamine 123 fluorescence; in the data active = inhibition above about 22%
rCAG bind conf = r(CAG) RNA repeat binding, confirmation; shares compounds with rCAG binder; TO-PRO-1 dye displacement fluorescence; 70% of 4,300 active; inhibition, % at 3 µM;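 active = inhibition above a per-plate cutoff, the mean inhibition of sample wells plus 3 SD, cut at about 35% in these data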;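 note: loss of TO-PRO-1 fluorescence as compound displaces dye from 1x1 AA loop RNA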
DNA CAG counter = disrupts DNA CAG TO-PRO-1 complex, flagging rCAG hits. shares compounds with rCAG binder. d(CAG) DNA oligo TO-PRO-1 dye displacement, fluorescence. inhibition, % at 3 µM. 94% of 4,300 active. AID 652068;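 active = inhibition above its plate's cutoff, the mean test-well inhibition plus 3 SD, cut at about 4.8% in these data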;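 note: hits displace the dye from DNA and so lower well fluorescence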
ADAM10 confirm = human ADAM10 inhibition, confirmation; shares compounds with ADAM10 inh; ADAM10 QFRET peptide cleavage, EDANS fluorescence; inhibition, % at 6.95 µM; 1% of 2,100 active; AID 743208;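 active = inhibition above about 20% chosen separately for each screening run, limit read from the data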
ADAM17 ctr = counter-screen for ADAM10 exosite inhibitors: inhibitors of human ADAM17; shares compounds with ADAM10 inh; ADAM17 QFRET peptide cleavage, EDANS fluorescence; inhibition, % at 6.95 µM; 0.5% of 2,100 active; AID 743214;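 active = mean triplicate inhibition above the solvent-only control wells' mean plus 3 SD, cut at about 12% in these data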
ADAM10 counter = counter-screen for ADAM17 exosite inhibitors: inhibitors of human ADAM10. recombinant ADAM10, EDANS/DABCYL FRET peptide cleavage, 3 h. 47% of 2,900 active. inhibition, % at 6.95 µM. AID 743256. shares compounds with ADAM17 inh;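 active = mean inhibition over the triplicate runs exceeds the activity threshold set in the earlier primary screen, cut at about 20% in these data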
ADAM17 confirm = confirmation of inhibitors of human ADAM17. AID 743257. recombinant ADAM17, EDANS/DABCYL QFRET peptide cleavage. 65% of 2,900 active. inhibition, % at 6.95 µM. shares compounds with ADAM17 inh;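 active = mean inhibition across replicates above the hit cutoff set in the primary screen, cut at about 8.5% in these data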
Numbers stand for hits. This is a sample that favours compounds with a hit; in the whole collection about 4.7% have one here.

Results for O=C(NNC(=O)c1ccc2ccccc2c1)c1cccc(Cl)c1 ?
proKLK7 act: inactive; MPTP block: inactive; Pemphigus Ab inh: inactive; ADAM17 inh: inactive; rCAG binder: inactive; ADAM10 inh: inactive

How did CC1CN(S(=O)(=O)c2ccc(NC(=O)c3cc(-c4ccccc4O)n[nH]3)cc2)CC(C)O1 (centres undefined) do in these assays?
proKLK7 act: inactive; MPTP block: 79.4; Pemphigus Ab inh: inactive; ADAM17 inh: 11.8; rCAG binder: 37.0; ADAM10 inh: 23.6; Rh123 counter: 71.5; rCAG bind conf: inactive; DNA CAG counter: 14.0; ADAM10 counter: inactive; ADAM17 confirm: 14.1

What do the screens show for `CCc1cc(C(=O)Cc2ccc(F)cc2)c(O)cc1O`?
proKLK7 act: inactive; MPTP block: 67.8; Pemphigus Ab inh: inactive; ADAM17 inh: inactive; rCAG binder: inactive; ADAM10 inh: 23.2; Rh123 counter: 68.4; ADAM10 confirm: inactive; ADAM17 ctr: inactive

What do the screens show for `Cc1ccc(NNC(=O)C(O)(c2cccc(C(F)(F)F)c2)c2cccc(C(F)(F)F)c2)cc1`?
proKLK7 act: inactive; MPTP block: 71.6; Pemphigus Ab inh: inactive; ADAM17 inh: inactive; rCAG binder: inactive; ADAM10 inh: 25.6; Rh123 counter: 68.7; ADAM10 confirm: inactive; ADAM17 ctr: inactive

How did CCCCC(=O)NC(c1ccc([N+](=O)[O-])cc1)c1c(O)ccc2ccccc12 (centres undefined) do in these assays?
proKLK7 act: inactive; MPTP block: 68.7; Pemphigus Ab inh: inactive; ADAM17 inh: 10.6; rCAG binder: inactive; ADAM10 inh: 27.5; Rh123 counter: 78.5; ADAM10 confirm: inactive; ADAM17 ctr: inactive; ADAM10 counter: 36.2; ADAM17 confirm: 18.9

How did Cc1onc(-c2c(Cl)cccc2Cl)c1C(=O)c1ccc(F)cc1 do in these assays?
proKLK7 act: inactive; MPTP block: inactive; Pemphigus Ab inh: inactive; ADAM17 inh: inactive; rCAG binder: inactive; ADAM10 inh: inactive

What do the screens show for `CCCc1ccc(Oc2cn[nH]c2-c2ccc(O)c(C)c2O)cc1`?
proKLK7 act: inactive; MPTP block: 88.9; Pemphigus Ab inh: inactive; ADAM17 inh: 13.8; rCAG binder: inactive; ADAM10 inh: 32.1; Rh123 counter: 83.1; ADAM10 confirm: inactive; ADAM17 ctr: inactive

Results for O=C(NCc1ccc(C(=O)O)cc1)OCc1ccccc1 ?
proKLK7 act: inactive; MPTP block: inactive; Pemphigus Ab inh: inactive; ADAM17 inh: inactive; rCAG binder: inactive; ADAM10 inh: inactive

Results for Cc1ccc(NS(=O)(=O)c2cc([N+](=O)[O-])ccc2NNC(=S)Nc2cc(C)ccc2C)c(C)c1 ?
proKLK7 act: inactive; MPTP block: 109.6; Pemphigus Ab inh: inactive; ADAM17 inh: 10.1; rCAG binder: 49.8; ADAM10 inh: 20.0; Rh123 counter: 67.1; rCAG bind conf: 83.6; DNA CAG counter: 44.1; ADAM10 counter: 33.6; ADAM17 confirm: 22.0

Results for O=C(Cn1ncc2c(=O)oc3ccccc3c21)NC1CC1 ?
proKLK7 act: inactive; MPTP block: inactive; Pemphigus Ab inh: inactive; ADAM17 inh: inactive; rCAG binder: inactive; ADAM10 inh: inactive

What do the screens show for `COc1ccc(Cl)cc1-c1cc(C(=O)NCc2ccc(C(F)(F)F)cc2)[nH]n1`?
proKLK7 act: inactive; MPTP block: inactive; ADAM17 inh: inactive; rCAG binder: inactive; ADAM10 inh: inactive

How did CCC(Sc1nc2ccc(C)cc2[nH]1)C(=O)O (centres undefined) do in these assays?
proKLK7 act: inactive; MPTP block: inactive; Pemphigus Ab inh: inactive; ADAM17 inh: inactive; rCAG binder: inactive; ADAM10 inh: inactive

What do the screens show for `O=C(Nc1ccc(Cl)cc1)Nc1ccccc1NS(=O)(=O)c1cccs1`?
proKLK7 act: inactive; MPTP block: 82.5; Pemphigus Ab inh: inactive; ADAM17 inh: inactive; rCAG binder: 42.8; ADAM10 inh: 23.1; Rh123 counter: 83.4; rCAG bind conf: 39.0; DNA CAG counter: 10.4; ADAM10 confirm: inactive; ADAM17 ctr: inactive

Results for N#CCc1ccc(NS(=O)(=O)c2ccc(C3CCCCC3)cc2)cc1 ?
proKLK7 act: inactive; MPTP block: 82.0; Pemphigus Ab inh: inactive; ADAM17 inh: 10.0; rCAG binder: inactive; ADAM10 inh: inactive; Rh123 counter: 95.5; ADAM10 counter: 24.0; ADAM17 confirm: 10.4

How did COc1ccccc1Cc1c(-c2ccc(OC)c(OC)c2)nc2ccc(C)cn12 do in these assays?
proKLK7 act: inactive; MPTP block: inactive; ADAM17 inh: inactive; rCAG binder: inactive; ADAM10 inh: inactive

Results for COC(=O)c1c(N)[nH]c(C(=O)c2ccccc2)c1-c1ccc(Cl)cc1 ?
proKLK7 act: inactive; MPTP block: inactive; ADAM17 inh: inactive; rCAG binder: inactive; ADAM10 inh: inactive

What do the screens show for `CC(C)(C)c1cc(C(=O)NNc2cc(C(F)(F)F)ccc2Cl)n(Cc2ccccc2)n1`?
proKLK7 act: inactive; MPTP block: 75.4; ADAM17 inh: 10.2; rCAG binder: inactive; ADAM10 inh: inactive; Rh123 counter: 78.4; ADAM10 counter: 27.4; ADAM17 confirm: 10.3

Results for COc1ccc(-c2cc(C3CCN(c4ccc(C(C)=O)cc4[N+](=O)[O-])CC3)[nH]n2)cc1 ?
proKLK7 act: inactive; MPTP block: 83.8; ADAM17 inh: 12.9; rCAG binder: inactive; ADAM10 inh: 32.7; Rh123 counter: 80.8; ADAM10 counter: 32.0; ADAM17 confirm: 18.6
